Shown are actives, neighbours in structure and some others; about 1.5% of the full set was active somewhere.
USP1 inh: USP1/UAF1 (human) deubiquitinase inhibition; recombinant USP1/UAF1, Ub-Rhodamine cleavage fluorescence; O94782; hit rate 0.23% among 390,000; Potency, µM (series often up to 57.1 µM), usual class: inhibitors; note: nearly all actives have a fitted effect of over 60% in size
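USP1/UAF1 complex at 1 nM was preincubated with compound for 15 min at room temperature, then Ub-Rho substrate (150nM final) was added. Fluorescence (480/540 nm) was read kinetically, 6 reads every 60 seconds.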
GALK inh: blocks human galactokinase activity | hit rate 0.007% among 270,000 | Purified GALK, Kinase-Glo residual ATP luminescence | P51570 | AID 1868 | Potency, µM (highest dose often 57.5 µM), hits mostly inhibitors
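Galactose (100 uM) and ATP (35 uM) were turned over by 5 nM GALK for 1 h at RT. Kinase-Glo Plus then converted the remaining ATP into a luminescent signal.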
TrxR1 inh-1: rat TrxR1 inhibition | O89049 | recombinant rTrxR1, NADPH fluorescence consumption, selenite substrate | AID 588453 | hit rate 1% among 390,000 | Potency, µM (highest dose often 114 µM), most hits filed as inhibitors; note: nearly all actives have a fitted effect of over 65% in size
Target sequence (O89049 whole entry, looked up): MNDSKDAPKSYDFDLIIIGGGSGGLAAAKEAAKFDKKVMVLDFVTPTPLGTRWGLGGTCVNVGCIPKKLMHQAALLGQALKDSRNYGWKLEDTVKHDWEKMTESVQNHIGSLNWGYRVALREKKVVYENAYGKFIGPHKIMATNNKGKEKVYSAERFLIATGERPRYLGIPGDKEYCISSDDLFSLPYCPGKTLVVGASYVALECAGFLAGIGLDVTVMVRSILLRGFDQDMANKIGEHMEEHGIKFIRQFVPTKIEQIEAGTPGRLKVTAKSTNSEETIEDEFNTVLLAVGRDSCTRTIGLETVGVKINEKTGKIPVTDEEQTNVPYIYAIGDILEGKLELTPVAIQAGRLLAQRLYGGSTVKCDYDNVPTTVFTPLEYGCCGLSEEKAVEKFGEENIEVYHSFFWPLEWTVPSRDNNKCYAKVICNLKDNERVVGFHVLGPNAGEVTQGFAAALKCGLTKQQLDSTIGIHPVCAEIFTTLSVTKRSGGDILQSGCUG
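Rat TrxR1 (90 nM in the dispensed reagent) was pre-reduced with 400 uM NADPH for 5 min at room temperature, then incubated with compound for 15 min. After 400 uM selenite was added, NADPH fluorescence (Ex 340/Em 450 nm) was followed for 8 min.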
FBPA coupling cs: counter-screen for Giardia aldolase inhibitors: coupling enzyme system; coupling enzyme system counterscreen, AmpLite Red fluorescence; activity change, negative = inhibition, % at 58.2 µM, hits read low; hit rate 0.67% among 290,000; AID 2472; in the data active = activity change below about -30%
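Final compound at 57.5 uM, incubated 10 min at RT with coupling enzyme reagent (glyceraldehyde-3-phosphate), then 20 min with substrate and AmpLite Red detection. Fluorescence read at 525/598 nm; tests interference with the coupling assay, not aldolase inhibition.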
TrxR1 substrate: substrates of rat thioredoxin reductase 1 | AID 588456 | Potency, µM (titrated, usually from 114 µM) | purified TrxR1 substrate turnover, NADPH consumption readout | hit rate 0.01% among 390,000; note: nearly all actives have a fitted effect of over 50% in size
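Rat TrxR1, dispensed at 90 nM, was prereduced with 400 uM NADPH (final) for 5 min at ~22 deg C, then incubated with compound 15 min before 400 uM selenite. A first-read NADPH fluorescence drop versus no-compound background flagged substrates.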
Casp1 catalase: caspase-1 inhibition with catalase present; shares compounds with FBPA coupling cs; caspase-1 Ac-WEHD-AFC fluorescence rate, catalase buffer; Potency, µM (series often up to 57.5 µM), hits mostly inhibitors; 30 tested, under 10 active; active = well fitted inhibition curve with a large enough effect in the main read-out, with a control signal flat; inconclusive = small, poorly fitted or top-dose-only effect, or a change in a side signal; inactive = no such curve, though single readings can be large or run the other way
CASP1 inh CRC: confirmation of allosteric or competitive inhibitors of human caspase-1; shares compounds with FBPA coupling cs; purified caspase-1, fluorogenic substrate cleavage; Potency, µM (top dose mostly 57.5 µM), hits mostly inhibitors; hit rate 20% among 60; AID 896; active = well fitted inhibition curve with a large enough effect in the main read-out, with a control signal flat; inconclusive = small, poorly fitted or top-dose-only effect, or a change in a side signal; inactive = no such curve, though single readings can be large or run the other way
Casp7 confirm: blocks human caspase-7 activity in concentration-response; shares compounds with FBPA coupling cs; recombinant caspase-7, fluorogenic substrate cleavage; Potency, µM (doses to about 57.5 µM), actives largely listed as inhibitors; 60 tested, under 10 active; AID 897; active = well fitted inhibition curve with a large enough effect in the main read-out, with a control signal flat, not every such curve was filed as active; inconclusive = small, poorly fitted or top-dose-only effect, or a change in a side signal; inactive = no such curve, though single readings can be large or run the other way
CASP7 redox cys: inhibits caspase-7 in cysteine buffer, redox counter-screen; shares compounds with FBPA coupling cs; caspase-7 enzyme with cysteine, fluorogenic substrate, redox counterscreen; Potency, µM (top dose mostly 57.5 µM), most hits filed as inhibitors; 60 tested, under 10 active; AID 908; active = well fitted inhibition curve with a large enough effect in the main read-out, with a control signal flat; inconclusive = small, poorly fitted or top-dose-only effect, or a change in a side signal; inactive = no such curve, though single readings can be large or run the other way
CASP7 redox cat: caspase-7 inhibition with catalase present; shares compounds with FBPA coupling cs; Caspase-7 Ac-DEVD-AFC fluorescence rate, catalase buffer; Potency, µM (titrated, usually from 57.5 µM), usual class: inhibitors; 30 tested, under 10 active; AID 909; active = well fitted inhibition curve with a large enough effect in the main read-out, with a control signal flat; inconclusive = small, poorly fitted or top-dose-only effect, or a change in a side signal; inactive = no such curve, though single readings can be large or run the other way
CASP1 redox cys: counter-screen for redox active caspase-1 inhibitors: cysteine buffer. shares compounds with FBPA coupling cs. recombinant caspase-1, fluorogenic substrate, cysteine buffer. Potency, µM (series often up to 57.5 µM), hits mostly inhibitors. 60 tested, under 10 active; active = well fitted inhibition curve with a large enough effect in the main read-out, with a control signal flat; inconclusive = small, poorly fitted or top-dose-only effect, or a change in a side signal; inactive = no such curve, though single readings can be large or run the other way
GR counterassay: inhibits human glutathione reductase in TrxR1 counterassay. shares compounds with TrxR1 inh-1. purified GR, DTNB reduction absorbance 405 nm kinetic. activity change, negative = inhibition, % at 57.1 µM. 55 tested, under 10 active. AID 652020
TrxR1 inh-2: blocks rat thioredoxin reductase 1 in hit validation | shares compounds with TrxR1 inh-1 | recombinant TrxR1, NADPH fluorescence consumption, selenite substrate | Potency, µM, usual class: inhibitors | hit rate 50% among 55 | AID 652023
TrxR1 insulin MOA: TrxR1 inhibition in insulin mechanism assay; shares compounds with TrxR1 inh-1; TrxR1 Trx-coupled insulin reduction, NADPH absorbance 340 nm; Potency, µM; hit rate 20% among 55; AID 652037;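 active = compounds with a measured potency under 100 micromolar; inconclusive = filed, but no rule given; inactive = potency at or above that, or unmeasurable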
TrxR1 inh-3: inhibitors of rat thioredoxin reductase 1, DTNB reduction. hit rate 90% among 55. AID 652256. purified TrxR1, DTNB reduction, A412. shares compounds with TrxR1 inh-1. Potency, µM;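 active = a half-inhibiting concentration could be measured and was below 100 µM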
Of the large screens only hits and unclear results are named; the others gave an inactive call (follow-up assays come after a bar, where shown). Unless noted, calls come from the whole dose curve; as a rule, active = well fitted curve in the direction sought with a large enough effect; inconclusive = small, poorly fitted or top-dose-only effect, or another doubt; inactive = no such curve, though single readings can be large; an effect the other way counts as inactive or inconclusive.

O=C1C=CC2C3C(=O)N(c4ccccc4)C(=O)C3C1N2Cc1ccccc1 (stereo not drawn)	TrxR1 inh-1 3.5µM (no result: GALK inh, FBPA coupling cs) | GR counterassay inactive | TrxR1 inh-2 inconclusive | TrxR1 insulin MOA 17µM | TrxR1 inh-3 1.5µM
CCn1nc(-c2ccccc2)nc2c(=O)n(C)c(=O)nc1-2	GALK inh 0.89µM, FBPA coupling cs -61, TrxR1 substrate inconclusive (no result: USP1 inh) | Casp1 catalase 0.79µM | CASP1 inh CRC 1µM | Casp7 confirm 1.6µM | CASP7 redox cys inactive | CASP7 redox cat inconclusive | CASP1 redox cys inactive
CC(=O)O[C@H]1C[C@@H]2CCC3C(CC[C@@]4(C)[C@H]3C[C@H]([N+]3(C)CCCCC3)[C@@H]4OC(C)=O)[C@@]2(C)C[C@@H]1[N+]1(C)CCCCC1 (stereo partly drawn)	none (no result: USP1 inh, GALK inh, FBPA coupling cs, TrxR1 substrate)
COc1cc2c(cc1OC)-c1c(OC)c(OC)c(C=O)c3c1[C@H](C2)N(C)CC3	none (no result: USP1 inh, GALK inh, TrxR1 inh-1, TrxR1 substrate) | CASP1 inh CRC inconclusive | Casp7 confirm inactive | CASP7 redox cys inactive | CASP1 redox cys inconclusive
COc1ccc(-c2nc3ccccc3c(=O)n2-c2ccc(OC)cc2)cc1	none
CCOP(=S)(OCC)Oc1ncn(-c2ccccc2)n1	none (no result: USP1 inh, GALK inh, TrxR1 inh-1, TrxR1 substrate)
COc1cc2c(cc1O)C[C@H]1c3c(cc(OC)c(O)c3-2)CCN1C	none (no result: USP1 inh, GALK inh, TrxR1 inh-1, TrxR1 substrate) | CASP1 inh CRC 32µM | Casp7 confirm inactive | CASP7 redox cys inactive | CASP1 redox cys inactive
CC(=O)C1CCC2C3CCC4CC(C)(O)CCC4(C)C3CCC12C (stereo not drawn)	none (no result: USP1 inh, GALK inh, TrxR1 inh-1, TrxR1 substrate)

Assay outcomes deposited in PubChem by National Center for Advancing Translational Sciences (NCATS).
